Over roughly 140,000 sequences, “enrichment ratio after two sorts for PhoP signalling” has its median near 0; the highest 2% begin near 11. For the sample, the highest values were picked, then their nearest neighbours and some sequences at random.
B1: PhoQ; a variant is named by its letters at X, in order, P23837 (parent)
chain: MKKLLRLFFPLSLRVRFLLATAAVVLVLSLAYGMVALIGYSVSFDKTTFRLLRGESNLFYTLAKWENNKLHVELPENIDKQSPTMTLIYDENGQLLWAQRDVPWLMKMIQPDWLKSNGFHEIEADVNDTSLLLSGDHSIQQQLQEVREDDDDAEMTHSVAVNVYPATSRMPKLTIVVVDTIPVELKSSYMVWSWFIYVLSANLLLVIPLLWVAAWWSLRPIEALAKEVRELEEHNRELLNPATTRELTSLVRNLNRLLKSERERYDKYRTTLTDLTHSLKTPLXXLQXXLRSLRSEKMSVSDAEPVMLEQISRISQQIGYYLHRASMRGGTLLSRELHPVAPLLDNLTSALNKVYQRKGVNISLDISPEISFVGEQNDFVEVMGNVLDNACKYCLEFVEISARQTDEHLYIVVEDDGPGIPLSKREVIFDRGQRVDTLRPGQGVGLAVAREITEQYEGKIVAGESMLGGARMEVIFGRQHSAPKDE

Variants of: B1
Experiment: enrichment ratio after two sorts for PhoP signalling (ratio (wild type AVST 3.29)); higher = more functional
Settings: with PhoP (E. coli)

| Variant | enrichment ratio |
| --- | --- |
| VAVY | ≤ 0.25 |
| IKRV | ≤ 0.25 |
| WDMR | ≤ 0.25 |
| RSTE | ≤ 0.25 |
| RVPP | ≤ 0.25 |
| KQPC | ≤ 0.25 |
| EFMI | ≤ 0.25 |
| QNHE | ≤ 0.25 |
| HRLN | ≤ 0.25 |
| REIC | ≤ 0.25 |
| VPQL | ≤ 0.25 |
| KSWV | ≤ 0.25 |
| TEGG | 5.71 |
| TEHV | 10.3 |
| TEMK | 32.5 |
| TEVG | 10.9 |
| TEMG | 19.1 |
| KRMK | ≤ 0.25 |
| HPWV | ≤ 0.25 |
| TEGV | 12.6 |
| TEWV | 18.4 |
| NRMK | ≤ 0.25 |
| TGGV | 4.98 |
| GQIN | ≤ 0.25 |
| NEIF | ≤ 0.25 |

| Variant | enrichment ratio |
| --- | --- |
| PWWM | ≤ 0.25 |
| LMKL | ≤ 0.25 |
| AMSP | ≤ 0.25 |
| SRMA | ≤ 0.25 |
| TEMT | 7.24 |
| TRMY | 0.856 |
| MEAG | ≤ 0.25 |
| TEMI | 51.6 |
| TEMA | 38.6 |
| KRMA | ≤ 0.25 |
| TEMF | 5.53 |
| NEAG | 2.93 |
| TEMY | 12.3 |
| LRMY | ≤ 0.25 |
| TEAG | 19.7 |
| KIPV | ≤ 0.25 |
| QTVW | ≤ 0.25 |
| FSFP | ≤ 0.25 |
| AQQP | ≤ 0.25 |
| AQCI | 8.62 |
| AQFM | 12.2 |
| AQGD | ≤ 0.25 |
| AIFM | ≤ 0.25 |
| AQCQ | 31.6 |
| AKFM | 0.887 |

| Variant | enrichment ratio |
| --- | --- |
| AQCS | 11.1 |
| AQCA | 32.5 |
| EQCQ | ≤ 0.25 |
| AQGM | 13.3 |
| AQGR | ≤ 0.25 |
| NSDI | ≤ 0.25 |
| SHDW | ≤ 0.25 |
| PPSE | ≤ 0.25 |
| GEHW | ≤ 0.25 |
| SDNF | ≤ 0.25 |
| WLKM | ≤ 0.25 |
| FCKF | ≤ 0.25 |
| MLLR | ≤ 0.25 |
| FQAN | ≤ 0.25 |
| ILQV | ≤ 0.25 |
| ELVF | ≤ 0.25 |
| YMHL | ≤ 0.25 |
| ENAI | ≤ 0.25 |
| AQWM | ≤ 0.25 |
| AQRM | ≤ 0.25 |
| AQCK | 29.5 |
| EQPV | ≤ 0.25 |
| NEVC | ≤ 0.25 |
| APLL | ≤ 0.25 |
| NGLL | 3.87 |

| Variant | enrichment ratio |
| --- | --- |
| GEGL | ≤ 0.25 |
| SPLL | ≤ 0.25 |
| SRLL | 10.3 |
| CFLL | ≤ 0.25 |
| ALLL | 8.77 |
| GEEL | ≤ 0.25 |
| TGLL | 12.6 |
| SNLL | 18.5 |
| ANLL | 13.4 |
| GELL | 12.9 |
| FYWW | ≤ 0.25 |
| TYKE | ≤ 0.25 |
| SNRC | ≤ 0.25 |
| GTRN | ≤ 0.25 |
| HRVR | ≤ 0.25 |
| LSWW | ≤ 0.25 |
| ACNW | ≤ 0.25 |
| QYTV | ≤ 0.25 |
| PYEY | ≤ 0.25 |
| MGMC | 5.27 |
| FGNL | ≤ 0.25 |
| YHLL | ≤ 0.25 |
| THLL | 14 |
| TILL | 0.421 |
| KDLL | ≤ 0.25 |

| Variant | enrichment ratio |
| --- | --- |
| SGLL | 19.8 |
| FGLL | 12.6 |
| QGLL | 10.4 |
| FDLL | ≤ 0.25 |
| NHLL | ≤ 0.25 |
| TDLL | 11.8 |
| IMDM | ≤ 0.25 |
| IQAN | ≤ 0.25 |
| PYDA | ≤ 0.25 |
| PKEG | ≤ 0.25 |
| VQIN | ≤ 0.25 |
| QPDT | ≤ 0.25 |
| LCFE | ≤ 0.25 |
| CCPF | ≤ 0.25 |
| HHCS | ≤ 0.25 |
| GLLL | 11.7 |
| MVLL | 7.33 |
| ITLL | 7.22 |
| SELL | 16.3 |
| SMLL | 11.2 |
| SMLS | 6.78 |
| QELL | ≤ 0.25 |
| GLLA | ≤ 0.25 |
| SMLA | 6.54 |
| CTLL | 0.613 |

| Variant | enrichment ratio |
| --- | --- |
| TTLL | 17.7 |
| HWCD | 2.96 |
| RPRI | ≤ 0.25 |
| VRDD | ≤ 0.25 |
| KIGV | ≤ 0.25 |
| THDR | ≤ 0.25 |
| AYVL | ≤ 0.25 |
| MAPF | ≤ 0.25 |
| SDCN | 4.78 |
| WMRH | ≤ 0.25 |
| DNPC | ≤ 0.25 |
| GGLL | 12.7 |
| GYLL | ≤ 0.25 |
| TNLL | 4.87 |
| AGLL | 14.6 |
| RGLL | ≤ 0.25 |
| MCLL | 8.32 |
| MNLL | 12.4 |
| SQLL | 12.5 |
| KYLL | ≤ 0.25 |
| DPLL | ≤ 0.25 |
| QKGI | ≤ 0.25 |
| VHAG | ≤ 0.25 |
| IAYV | ≤ 0.25 |
| FDHC | ≤ 0.25 |

| Variant | enrichment ratio |
| --- | --- |
| EIDC | ≤ 0.25 |
| SSGH | 7.6 |
| QDTV | ≤ 0.25 |
| ILKM | ≤ 0.25 |
| SALL | 18.6 |
| MGLL | 14.3 |
| IILL | 1.2 |
| VTLL | 17.8 |
| VTLA | 5.19 |
| KQLL | ≤ 0.25 |
| MGRL | ≤ 0.25 |
| SLLL | 5.02 |
| MGGL | 4.99 |
| SFLL | 3.56 |
| STLL | 16.4 |
| VYLL | ≤ 0.25 |
| PQRH | ≤ 0.25 |
| LTHP | ≤ 0.25 |
| TKSQ | 2.92 |
| HTAI | ≤ 0.25 |
| KTTI | ≤ 0.25 |
| LGSF | ≤ 0.25 |
| YVWK | ≤ 0.25 |
| IDNN | ≤ 0.25 |
| EQLL | ≤ 0.25 |

| Variant | enrichment ratio |
| --- | --- |
| TQLL | 18.9 |
| ATLL | 20.5 |
| YYLL | ≤ 0.25 |
| GSLL | 14.1 |
| GSRL | ≤ 0.25 |
| FTLL | 11.6 |
| AHLL | 9.28 |
| TPLL | ≤ 0.25 |
| IQLL | 0.329 |
| YTLL | 9.09 |
| ADLL | 9.99 |
| VRSK | ≤ 0.25 |
| LRNP | ≤ 0.25 |
| AMGN | 1.38 |
| QRDR | ≤ 0.25 |
| FIYI | ≤ 0.25 |
| ITNW | ≤ 0.25 |
| WLSG | ≤ 0.25 |
| FDMD | ≤ 0.25 |
| MVGW | ≤ 0.25 |
